Potency and outcome data for nine compounds are collected here from PubChem BioAssay (Tox21).

Records with an inconclusive call do not appear. Some structures have more than one record in an assay (separate samples or runs), and their calls can disagree. Calls of active or inactive are those of the source. Unless noted, the call rests on the fitted dose curve; in most records, active means well fitted curve in the direction sought with a large enough effect in the repeat runs; inconclusive means weak or mixed curves; inactive means no such curve, though single readings can be large; an effect the other way counts as inactive or inconclusive.

Test [1] is described as follows: qHTS assay to identify small molecule agonists of the peroxisome proliferator-activated receptor delta (PPARd) signaling pathway - cell viability counter screen (AID 743211). Further: nearly all actives have a fitted effect of over 55% in size. Further: potency means the concentration at half of the fitted maximal effect. The gist of the method: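 Multiplexed format: after the 2 h room-temperature LiveBLAzer B/G FRET step, CellTiter-Glo was added to the same wells. Luminescence after 30 min gave cell viability; compound exposure was 17 h at 37C.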

The target of test [2] is Peroxisome proliferator-activated receptor delta (Homo sapiens) (UniProt Q03181). The test can be described thus: qHTS assay to identify small molecule agonists of the peroxisome proliferator-activated receptor delta (PPARd) signaling pathway (AID 743212; calls by dose curve). The gist of the method: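 HEK293H UAS-bla reporter cells, human PPARd system; compounds delivered in DMSO after 5 h plating, then at 37 C. Beta-lactamase FRET read, 2 h RT substrate step.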
Background: qHTS replaces the single test concentration by a dilution series.

Test [3] can be described thus: qHTS assay to identify small molecule antagonists of the peroxisome proliferator-activated receptor delta (PPARd) signaling pathway - cell viability counter screen (AID 743213). Further: nearly all actives have a fitted effect of over 50% in size. Summed up:
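In this counter screen, HEK293H cells carrying a UAS-beta-lactamase reporter are co-treated with test compounds and 300 nM L165041 (final) for 17 h at 37 C; cell viability is quantified by CellTiter-Glo luminescence.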

Test [4] deals with Peroxisome proliferator-activated receptor delta (Homo sapiens) (UniProt Q03181). The test can be described thus: qHTS assay to identify small molecule antagonists of the peroxisome proliferator-activated receptor delta (PPARd) signaling pathway (AID 743215; active means well fitted inhibition curve with a large enough effect in the signal ratio in the repeat runs, not every such curve was filed as active; the % refers to the signal ratio;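 further: cells stimulated with agonist L165041 at 300 nM final during compound exposure; series mostly up to about 62 µM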). Summed up:
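With L165041 present at 300 nM final, compounds were incubated 17 h at 37 C on PPARd UAS-bla HEK293H cells. A FRET-based beta-lactamase substrate was then applied for 2 h at room temperature and fluorescence intensity recorded.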

The target of test [5] is Bile acid receptor (Homo sapiens) (UniProt Q96RI1). Nature of the test: qHTS assay to identify small molecule antagonists of the farnesoid-X-receptor (FXR) signaling pathway (AID 743217; active means well fitted inhibition curve with a large enough effect in the signal ratio in the repeat runs, not every such curve was filed as active; the % refers to the signal ratio). The gist of the method:
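In this cell-based antagonist screen, inhibition of CDCA-driven (50 uM final) UAS-beta-lactamase expression in HEK 293T cells was measured by FRET fluorescence following 16 h compound exposure at 37 °C.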

Test [6] can be described thus: qHTS assay to identify small molecule agonists of the farnesoid-X-receptor (FXR) signaling pathway - cell viability counter screen (AID 743218). Further: nearly all actives have a fitted effect of over 45% in size. The gist of the method: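 After 16 h at 37 C with test compounds, FXR-bla HEK 293T cells were given LiveBLAzer B/G substrate for 2 h at RT and then CellTiter-Glo; luminescence was taken after 30 min.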
The target in test [7] is Bile acid receptor (Homo sapiens) (UniProt Q96RI1). Nature of the test: qHTS assay to identify small molecule agonists of the farnesoid-X-receptor (FXR) signaling pathway (AID 743220; active means well fitted activation curve with a large enough effect in the signal ratio in the repeat runs, not every such curve was filed as active; the % refers to the signal ratio). The gist of the method: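 Beta-lactamase reporter under UAS control in GeneBLAzer FXR HEK 293T cells (5000/well) measured with LiveBLAzer FRET substrate after 2 h at room temperature. Compound exposure lasted 16 h at 37C.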

A short description of test [8]: qHTS assay to identify small molecule antagonists of the farnesoid-X-receptor (FXR) signaling pathway - cell viability counter screen (AID 743221; active means well fitted cell-killing curve with a large enough effect in the repeat runs, not every such curve was filed as active; further: nearly all actives have a fitted effect of over 50% in size). Summed up: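 CellTiter-Glo, 30 min RT, luminescence; same wells as the LiveBLAzer FRET read. Cells: FXR-UAS-bla HEK 293T. Treatment: compound with chenodeoxycholic acid 50 uM final, 16 h at 37 C.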
In test [9] the target is Vitamin D3 receptor (Homo sapiens) (UniProt P11473). Nature of the test: qHTS assay to identify small molecule agonists of the vitamin D receptor (VDR) signaling pathway (AID 743222; calls by dose curve). Summed up:
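VDR-bla cells were seeded, left 4 h, treated with compounds in DMSO for 16 h, incubated 2 h at RT with B/G FRET substrate, and read for fluorescence.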

For test [10] the target is unchanged. Nature of the test: qHTS assay to identify small molecule antagonists of the vitamin D receptor (VDR) signaling pathway (AID 743223; active means well fitted inhibition curve with a large enough effect in the signal ratio in the repeat runs, not every such curve was filed as active; the % refers to the signal ratio). Summed up:
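After VDR-bla cells are plated and left 4 h at 37C, DMSO-dissolved compounds and 3 nM (final) calcitriol agonist are added. Incubation continues 16 h at 37C; FRET beta-lactamase substrate then develops 2 h at room temperature.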

Test [11] is described as follows: qHTS assay to identify small molecule agonists of the vitamin D receptor (VDR) signaling pathway - cell viability counter screen (AID 743224). Further: series mostly up to about 63 µM; nearly all actives have a fitted effect of over 50% in size. Summed up: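 Here cell health was gauged by luminescent ATP detection (CellTiter-Glo, 30 min RT) in VDR-bla cells that had been incubated with test compounds for 16 h at 37C and 5% CO2.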
Test [12] in a line: qHTS assay to identify small molecule agonists of the NFkB signaling pathway - cell viability counter screen (AID 1159515; calls by dose curve; further: series mostly up to about 61 µM; nearly all actives have a fitted effect of over 55% in size). The gist of the method: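 5 hr compound treatment of NFkB-bla ME-180 cells (2,000/well, seeded overnight beforehand), followed by reporter substrate for 1.5 hr. CellTiter-Glo added afterward; luminescence after 30 min RT.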
Test [13] is described as follows: qHTS assay to identify small molecule agonists of the endoplasmic reticulum stress response signaling pathway (AID 1159516; active means well fitted activation curve with a large enough effect in the signal ratio in the repeat runs, not every such curve was filed as active; the % refers to the signal ratio). Summed up:
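Reporter HeLa cells (ESRE-beta-lactamase) underwent 5 hr compound incubation at 37 C and 5% CO2 in quantitative HTS format. Detection followed 2 hr of FRET substrate loading at room temperature.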

The nature of test [14]: qHTS assay to identify small molecule agonists of the endoplasmic reticulum stress response signaling pathway - cell viability counter screen (AID 1159517; calls by dose curve;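 further: HeLa cells carrying an ER stress response element beta-lactamase reporter; series mostly up to about 61 µM; nearly all actives have a fitted effect of over 50% in size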). The gist of the method:
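Cells, HeLa ESRE-bla; density, 1,500/well; dosing, 5 hr at 37 C, 5% CO2; readout, CellTiter-Glo luminescence after 30 min RT.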

A short description of test [15]: qHTS assay to identify small molecule antagonists of the retinoid-related orphan receptor gamma (ROR-gamma) signaling pathway - cell viability counter screen (AID 1159520). Further: nearly all actives have a fitted effect of over 50% in size. The gist of the method: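 Cytotoxicity was read from cellular ATP (CellTiter-Glo luminescence) after 16 hr at 37 C with 1 uM doxycycline induction. The inducer was added 2 hr after compound transfer to Tet-on ROR gamma CHO cells.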

For test [16], the target named is Nuclear receptor ROR-gamma (Homo sapiens) (UniProt P51449). The test can be described thus: qHTS assay to identify small molecule antagonists of the retinoid-related orphan receptor gamma (ROR-gamma) signaling pathway (AID 1159521; further: nearly all actives have a fitted effect of over 50% in size; further: potency means the concentration at half of the fitted maximal effect). The gist of the method:
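Readout: ONE-Glo luciferase luminescence, 30 min at room temperature. System: Tet-on RORγ CHO, RORE-LUC. Sequence: compound 2 h, doxycycline 1 uM final, 16 h at 37 C.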

Test [17] is described as follows: qHTS assay to identify small molecule agonists of the AP-1 signaling pathway - cell viability counter screen (AID 1159525; calls by dose curve; further: nearly all actives have a fitted effect of over 55% in size). Summed up: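 Luminescent ATP readout (Cell Titer Glo, 30 min RT), normalised to DMSO and tetra n-octyl ammonium bromide controls. Cells were ME-180 AP-1-bla in 0.5% dialyzed FBS Opti-MEM, with a 5 h, 37 °C compound exposure.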
Test [18] is described as follows: qHTS assay to identify small molecule agonists of the AP-1 signaling pathway (AID 1159526; calls by dose curve).
Test [19] is described as follows: qHTS assay to identify small molecule antagonists of the vitamin D receptor (VDR) signaling pathway - cell viability counter screen (AID 743225). Further: nearly all actives have a fitted effect of over 50% in size. Summed up: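 Cytotoxicity toward the VDR-bla HEK 293T line was scored by ATP-based CellTiter-Glo luminescence, read in the wells already used for the beta-lactamase readout after 16 h compound treatment under 3 nM 1-alpha,25-dihydroxyvitamin D3 stimulation.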

Test [20] can be described thus: qHTS assay to identify small molecule agonists of the NFkB signaling pathway (AID 1159509; active means well fitted curve in the direction sought with a large enough effect in the signal ratio in the repeat runs, not every such curve was filed as active; the % refers to the signal ratio; further: series mostly up to about 61 µM). Summed up:
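After overnight attachment, reporter cells received test compounds, DMSO or positive controls and were incubated 5 hr at 37 C. FRET substrate was then added for 1.5 hr at room temperature before dual-emission fluorescence reading.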

Chain of Peroxisome proliferator-activated receptor delta (Homo sapiens) (Q03181 whole entry, looked up): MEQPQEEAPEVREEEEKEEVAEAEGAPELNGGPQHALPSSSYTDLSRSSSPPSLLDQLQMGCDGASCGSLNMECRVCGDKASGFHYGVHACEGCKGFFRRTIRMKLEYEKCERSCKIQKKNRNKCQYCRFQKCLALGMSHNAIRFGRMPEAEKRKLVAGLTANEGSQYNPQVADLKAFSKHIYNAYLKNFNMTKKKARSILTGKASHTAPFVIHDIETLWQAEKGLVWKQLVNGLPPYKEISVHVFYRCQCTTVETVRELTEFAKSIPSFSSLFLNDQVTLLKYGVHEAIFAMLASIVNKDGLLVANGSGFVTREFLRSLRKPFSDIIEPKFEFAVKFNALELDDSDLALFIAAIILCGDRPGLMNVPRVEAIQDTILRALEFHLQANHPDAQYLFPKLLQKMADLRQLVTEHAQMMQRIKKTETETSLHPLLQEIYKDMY
Chain of Bile acid receptor (Homo sapiens) (Q96RI1 whole entry, looked up): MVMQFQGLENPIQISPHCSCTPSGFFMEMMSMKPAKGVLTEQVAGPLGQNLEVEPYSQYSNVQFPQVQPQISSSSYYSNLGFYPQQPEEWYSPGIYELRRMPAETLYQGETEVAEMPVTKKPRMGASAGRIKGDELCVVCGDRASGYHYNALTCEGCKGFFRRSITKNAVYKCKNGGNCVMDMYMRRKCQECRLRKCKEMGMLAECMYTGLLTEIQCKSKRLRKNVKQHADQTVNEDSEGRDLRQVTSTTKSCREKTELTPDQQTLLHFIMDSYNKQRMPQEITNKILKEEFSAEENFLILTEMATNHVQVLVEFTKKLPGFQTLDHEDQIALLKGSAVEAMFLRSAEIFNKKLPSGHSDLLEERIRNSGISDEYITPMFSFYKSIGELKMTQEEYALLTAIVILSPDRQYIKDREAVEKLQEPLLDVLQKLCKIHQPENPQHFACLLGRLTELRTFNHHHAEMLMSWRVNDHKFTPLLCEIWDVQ
Chain of Vitamin D3 receptor (Homo sapiens) (P11473 whole entry, looked up): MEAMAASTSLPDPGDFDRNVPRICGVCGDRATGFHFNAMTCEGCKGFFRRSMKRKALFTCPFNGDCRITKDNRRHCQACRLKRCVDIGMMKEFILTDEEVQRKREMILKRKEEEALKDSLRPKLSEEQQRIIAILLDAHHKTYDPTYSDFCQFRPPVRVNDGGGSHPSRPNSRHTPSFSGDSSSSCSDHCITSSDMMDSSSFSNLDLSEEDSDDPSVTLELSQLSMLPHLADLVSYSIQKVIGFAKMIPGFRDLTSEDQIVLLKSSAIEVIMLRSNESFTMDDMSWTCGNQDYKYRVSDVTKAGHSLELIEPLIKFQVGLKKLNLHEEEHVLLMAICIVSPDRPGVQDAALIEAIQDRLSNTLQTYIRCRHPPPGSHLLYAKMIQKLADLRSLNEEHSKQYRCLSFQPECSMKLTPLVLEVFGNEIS

For the compound `CCN(CC)N=O`, the Potency result in test [1], in test [2], in test [3], in [4], in [5] and in test [6] was “inactive” in each case. Moreover, the Potency entry in [8], in test [11], in [12], in [14], in test [15] and in test [16] was “inactive” each time. For the same compound, in [17], the Potency result is “inactive”. Besides, the call in test [7], in [9], in [10], in test [13] and in [18] was inactive.

Take `CCOc1cc(Oc2ccc(C(F)(F)F)cc2Cl)ccc1[N+](=O)[O-]`: the Potency entry in test [1], in test [2], in test [3], in test [5], in test [8] and in test [11] was “inactive” throughout. Besides, the Potency result in [19], in [12], in test [14], in [15] and in test [17] was “inactive” throughout. The call in [7], in [20], in [13] and in [18] was inactive.

As to `CCCCOCCOP(=O)(OCCOCCCC)OCCOCCCC`, the Potency entry in test [2], in test [3], in test [4], in test [6], in test [8] and in [11] was “inactive” in each case. Further, the Potency result in test [12], in [14], in test [15], in [16] and in test [17] was “inactive” in each case. The compound was called inactive in test [9], in test [10], in [20], in test [13] and in test [18].

In the case of `Cc1cc(C)cc(C)c1`, the Potency result in test [1], in [3], in test [6], in test [8], in test [11] and in test [19] was “inactive” throughout. The Potency entry in [12], in test [14], in test [15], in [16] and in test [17] was “inactive” each time. Moreover, the result in test [9], in [10], in test [20], in [13] and in [18] was inactive.

As to `c1cc(OCC2CO2)ccc1Cc1ccc(OCC2CO2)cc1` (configuration not stated), the Potency result in [1], in [3], in test [5], in [8], in [11] and in [19] was “inactive” each time. For the same compound, the Potency result in [12], in [14], in test [15], in test [16] and in test [17] was “inactive” throughout. The result in test [7] and in [20] was inactive.

For the compound `CCC(C)(c1ccc(O)cc1)c1ccc(O)cc1`, the Potency was 54.9 µM (active) and inactive in test [1]; 54.4 µM (active) in [16]. Further, the Potency entry in test [3], in test [5], in test [8], in [11], in test [19] and in [12] was “inactive” in each case. For the same compound, the Potency result in test [14], in test [15] and in test [17] was “inactive” in each case. In addition, the result in test [7], in [20], in test [13] and in test [18] was inactive.

Regarding `CCOC(=O)C(C)OC(=O)c1cc(Oc2ccc(C(F)(F)F)cc2Cl)ccc1[N+](=O)[O-]` (configuration not stated), the Potency result in test [2], in test [3], in test [4], in [8], in test [11] and in test [19] was “inactive” each time. The Potency result in test [12], in test [14], in test [15] and in test [17] was “inactive” in each case. Moreover, the compound was classed as inactive in [20], in [13] and in test [18].

On to `COP(=S)(OC)Oc1cc(Cl)c(Cl)cc1Cl`, for which the Potency result in [1], in test [2], in test [3], in test [4], in [8] and in [11] was “inactive” throughout. Moreover, the Potency entry in test [19], in [12], in [14], in [15] and in test [17] was “inactive” throughout. Further, the call in test [20] and in test [13] was inactive.

In the case of `Oc1cc(Cl)c(Cl)cc1Cl`, the Potency entry in test [1], in test [3], in test [6], in [8], in test [11] and in test [12] was “inactive” in each case. Also, the Potency result in test [14], in test [15] and in [17] was “inactive” each time. The compound was classed as inactive in test [20], in test [13] and in test [18]. The Potency in test [16] is 48.2 µM (active).
